We go through 35 molecules from PubChem BioAssay.

Active and inactive are the calls of the source.

The experiment is described as follows: resazurin metabolic signal in A549 cells – cell-based, resazurin fluorescence, 24 h, PK04 Diversity Set, profiling panel (AID 1171). Further: test concentration not given here. The conditions noted are these: A549 viability, higher = more signal, called active from +8 up or from −8 down.
In the case of `COC(=O)C(CC#Cc1ccc2c(c1)[C@]1(C(=O)N2)[C@H](C(=O)NC[C@H](O)c2ccccc2)[C@H]2C(=O)O[C@H](c3ccccc3)[C@H](c3ccccc3)N2[C@@H]1c1ccccc1OCCO)C(=O)OC`, the z-score is 0.422 (inactive).

Regarding `CN(C)CCCNC(=O)[C@@]1(Cc2ccccc2I)c2ccccc2C(=O)N(C2CCCCC2)[C@H]1c1ccc(CO)cc1`, the z-score was -6.91 (inactive). In the case of `CN1C(=O)C2C=CC(C(O)c3ccc(-c4ccccc4)s3)N(NC(=O)OC(C)(C)C)C2C1=O` (stereo not given), the z-score was 0.117 (inactive). The value for `CCCNC(=O)[C@@]1(Sc2ccc(C)cc2)CC(=O)N(Cc2ccccc2Cl)[C@@H]1c1ccc(CO)cc1I` was 0.204 (inactive); that for `CN(C)c1ccc(C(O)C2C=CC3C(=O)N(Cc4ccccc4)C(=O)C3N2n2cnnc2)cc1` (stereo not given) was -1.04 (inactive).

Regarding `C[C@@H]1ON(c2ccccc2)[C@H](c2ccccc2)[C@H]1C(=O)O`, the z-score is -0.236 (inactive). The value for `O=C1[C@H]2C=C(I)[C@H](C[C@@H]2c2ccccc2)[C@@]12CO2` was -0.122 (inactive); that for `C=CCC(OC(C)=O)[C@@H]1[C@@H](N(Cc2ccc(-c3cccc(C(F)(F)F)c3)o2)C(=O)c2ccc(-c3ccccc3)cc2)c2cc(OCCCO)ccc2N1C(=O)c1ccc2ccccc2c1` (stereo not given in full) was 0.919 (inactive).

On to `O=C(NCc1ccc(F)cc1)[C@H]1C[C@H]2C(=O)N3CCC[C@H]3C(=O)N2[C@H]1c1ccc(O)cc1`, for which the z-score was -0.0909 (inactive). Then `N#Cc1ccc(NN2C(C(O)C3CC=CCC3)C=CC3C(=O)N(c4ccccc4)C(=O)C32)cc1` (stereo not given), with -0.997 (inactive); and `CCCNC(=O)[C@@]1(c2ccc([N+](=O)[O-])cc2)CC(=O)N(C(C)C)[C@@H]1c1ccc(CO)cc1`, with 0.0564 (inactive); and `CC(C)N1C(=O)C[C@@](C(=O)NCCN2CCOCC2)(c2ccc([N+](=O)[O-])cc2)[C@H]1c1ccc(CO)cc1`, with 1.05 (inactive). With `C[N+](C)(C)CCCC[C@@H]1NC(=O)[C@H]2C[C@@H](C(=O)NCCCCCNC(=O)CS)[C@@H](c3cccc(OCCO)c3)N2C1=O`, the z-score is -0.219 (inactive). On to `[N-]=[N+]=Nc1ccccc1[C@@H]1OC(c2ccc(OCCCO)cc2)=N[C@]1(Cc1ccccc1)C(=O)NCCN1CCOCC1`, for which the z-score is -0.908 (inactive). Turning to `CCOC(=O)C[C@H]1[C@H](OC(=O)c2ccccc2-c2ccccc2)[C@@H](NC(=O)C2CCCCC2)c2cc(OCCCO)ccc2N1C(=O)c1ccc2ccccc2n1`, the z-score is -0.417 (inactive). As to `NC(=O)N1C(=O)C2C(C1=O)C1C=C(CCCO)C2C(c2ccc(CN3CCCC3)cc2)N1Cc1sc2ccccc2c1Cl` (stereo not given), the z-score is -0.301 (inactive). In the case of `CC(C)(C)N1CC=CC23O[C@@H]4/C=C\CCCOC(=O)C4[C@H]2C(=O)N(CCCO)[C@@H]3C1=O` (stereo not given in full), the z-score was 0.114 (inactive). With `CC(C)N1C(=O)c2ccccc2[C@](C)(C(=O)NCC(F)(F)F)[C@@H]1c1ccc(CO)cc1`, the z-score was 0.87 (inactive). In the case of `COc1ccc(C#Cc2ccc3c(c2)[C@]2(C(=O)N3)[C@H](C(=O)O)[C@H]3C(=O)O[C@H](c4ccccc4)[C@H](c4ccccc4)N3[C@@H]2c2ccccc2OCCO)cc1`, the z-score is -0.435 (inactive). The value for `CCCCCC1=C2CNC(Cc3ccccc3)(C(=O)OC)C=C2C(C)C1=O` (stereo not given) was -0.605 (inactive); that for `CCCCCCc1nc(-c2ccc(-c3ccc(Cl)c(Cl)c3)o2)cc2c1[Si](C(C)C)(C(C)C)OC2` was 1.19 (inactive).

As for `COC(=O)[C@H](Cc1ccccc1)N1CC2=CCCC=C[C@@H]2[C@H]1[C@H](O)Cc1ccccc1`, the z-score was 0.705 (inactive). Then `COC(=O)[C@@]1(Cc2ccc(F)cc2)[C@H]2c3cc(C(=O)N4CCCC4)n(CCc4ccccn4)c3C[C@H]2CN1C(=O)c1ccccc1`, with 0.182 (inactive); and `O=C1N(CCS(=O)(=O)c2ccccc2)c2ccccc2C[C@]12N=C(c1ccc(OCCCO)cc1)O[C@@H]2c1ccccc1`, with -1.37 (inactive); and `C=CCN1C(=O)[C@]2(O[C@H](CCn3cc([C@H](O)c4ccccc4)nn3)[C@@H]([Si](C)(C)c3ccc(OC)cc3)[C@@H]2C)c2cc(NC(=O)c3ccc(OC)cc3)ccc21`, with -2.43 (inactive). For the molecule `C=C(COC)C(=O)CC[C@@H](OC(C)=O)c1ccccc1OCCO`, the z-score was 0.837 (inactive). Then `COC(=O)[C@@]1(Cc2ccc(F)cc2)[C@H]2c3cc(C(=O)N4CCCC4)n(Cc4ccccn4)c3C[C@H]2CN1C(=O)c1ccccc1`, with -1.75 (inactive); and `C=CCOC(=O)[C@@H]1[C@H]2C(=O)O[C@H](c3ccccc3)[C@H](c3ccccc3)N2[C@H](c2ccc(OCCOC(=O)[C@H]3C[C@H]4C(=O)NCC(=O)N4[C@H]3c3cccc(OCCO)c3)cc2)[C@@]12C(=O)Nc1ccc(I)cc12`, with 0.169 (inactive); and `COC(=O)C[C@H]1O[C@@]2(C[C@@H]1[Si](C)(C)C)C(=O)N(C)c1ccccc12`, with 0.543 (inactive). In the case of `CN(C)CCCC[C@@H]1NC(=O)[C@@H]2C[C@H](C(=O)NCCCCCCNC(=O)CS)[C@H](c3ccc(O)cc3)N2C1=O`, the z-score is 0.579 (inactive). Then `CCOC(=O)C1=CC[C@@H](c2ccc(OC)cc2)N(S(=O)(=O)c2ccc(C)cc2)[C@H]1CC`, with 0.198 (inactive); and `C=C(CCCC)/C(=C/C[C@H](OC(=O)c1ccncc1)c1ccc(OCCO)cc1)c1cnc2ccccc2c1`, with 1.2 (inactive). As for `COC(=O)[C@@]1(Cc2ccc(F)cc2)[C@H]2c3cc(C(=O)N4CCCC4)n(Cc4cc(F)cc5c4OCOC5)c3C[C@H]2CN1C(=O)c1ccccc1`, the z-score was -1.02 (inactive). The value for `C=C(CCCC)C(=O)CC[C@H](OC(=O)c1ccccc1-c1ccccc1C(=O)O)c1ccc(OCCO)cc1` was 0.52 (inactive). Turning to `C[N+](C)(C)CCCCNC(=O)[C@H]1C[C@H]2C(=O)N[C@@H](Cc3ccccc3)C(=O)N2[C@H]1c1cccc(OCCO)c1`, the z-score was -0.967 (inactive).
